Rows were chosen to be rich in hits. Some 2.9% of all compounds tested hit in one or more screens of this group.
ABCB6 inh MLPCN = human ABCB6 transporter inhibition; fluorescence ratio to DMSO, % at 10 µM; Q9NP58; K562-ABCB6 porphyrin accumulation, flow cytometry, 1 h; hits give low values; hit rate 0.19% among 360,000;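 active = fluorescence ratio to DMSO below 75%, the collection mean minus 3 SD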;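 also: signal is porphyrin accumulated inside mitochondria; lower ratio means ABCB6 inhibition with less porphyrin fluorescence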
MEKK3 PB1 HTS = MEKK3-MEK5 PB1 interaction, increase or decrease. hit rate 1.4% among 290,000. bead-based flow cytometry, Alexa488-MEK5 binding to MEKK3; actives lie on both sides; 0 = blocked by unlabeled MEK5, 100 = vehicle. Q99759. binding response (% of control), % at 10 µM;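 active = binding response more than 3 SD above or below the average of its plate-row segment, actives on both sides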;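 also: Alexa488 bead fluorescence after subtracting the streptavidin-only scavenger bead signal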
Target sequence (Q99759 whole entry, looked up): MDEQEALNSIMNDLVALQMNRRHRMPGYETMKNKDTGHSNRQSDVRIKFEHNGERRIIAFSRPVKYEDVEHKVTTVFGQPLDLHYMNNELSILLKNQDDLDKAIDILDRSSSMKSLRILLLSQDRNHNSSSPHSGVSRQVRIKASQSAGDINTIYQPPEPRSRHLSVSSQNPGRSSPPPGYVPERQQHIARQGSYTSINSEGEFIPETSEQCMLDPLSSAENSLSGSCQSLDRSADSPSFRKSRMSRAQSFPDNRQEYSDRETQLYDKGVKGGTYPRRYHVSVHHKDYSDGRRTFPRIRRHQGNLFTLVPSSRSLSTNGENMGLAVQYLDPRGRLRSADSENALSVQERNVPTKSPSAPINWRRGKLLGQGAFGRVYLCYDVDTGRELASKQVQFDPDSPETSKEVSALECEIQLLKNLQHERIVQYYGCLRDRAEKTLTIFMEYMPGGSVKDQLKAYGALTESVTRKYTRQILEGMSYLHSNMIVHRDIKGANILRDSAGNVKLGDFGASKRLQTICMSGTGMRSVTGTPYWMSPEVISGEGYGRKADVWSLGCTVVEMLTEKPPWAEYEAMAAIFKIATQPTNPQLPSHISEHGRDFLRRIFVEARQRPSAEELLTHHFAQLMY
MEKK2 mut-MEK5 = signal of MEK5 binding to mutant human MEKK2 PB1 domain; bead flow cytometry, Alexa488-MEK5 binding to MEKK2 mutant; percent response, % at 10 µM; hit rate 0.35% among 290,000; in the data active = percent response above about 24%, passing the limit was not always enough
CRFR2-BP ag = CRF-BP/CRF-R2 complex agonism; HEK293 CRF-R2/CRF-BP, calcium dye fluorescence (FLIPR); percent of saturating CRF peptide response; activation, % at 13.2 µM; hit rate 0.46% among 350,000; AID 588473;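 active = activation of at least 50%, plus an integration ratio under a set limit after plate pattern correction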
MEKK2 WT-MEK5 = raises or lowers MEK5 binding to wildtype human MEKK2 PB1 domain; AID 1531; hit rate 1.1% among 290,000; bead flow cytometry, Alexa488-MEK5 binding to MEKK2 WT; actives lie on both sides; binding response (% of control), % at 10 µM; Q9Y2U5; in the data active = binding response below about 67% or above about 130%
CRFBP-R2 block = CRF-BP/CRF-R2 complex antagonism. HEK293 CRF-R2/CRF-BP, CRF-induced calcium fluorescence. inhibition, % at 11.8 µM. hit rate 0.59% among 350,000;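 active = inhibition of the ligand-induced calcium signal above about 50% at the single tested concentration, limit read from the data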
ABCB6 blocker 1 = blocks the human ABCB6 transporter; AID 602430; shares compounds with ABCB6 inh MLPCN; 700 tested, under 10 active; ratio response (% of DMSO), % at 10 µM; K562-ABCB6 porphyrin accumulation, flow cytometry, 1 h; hits give low values;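 active = repeat-averaged ratio response below 75% of DMSO, the collection mean minus 3 SD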;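 also: median porphyrin fluorescence at 575 nm with 488 nm excitation from mitochondria; lower ratio means less porphyrin signal so ABCB6 inhibition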
A number is an active result; . = inactive; / = no result given.

SMILES	ABCB6 inh MLPCN	MEKK3 PB1 HTS	MEKK2 mut-MEK5	CRFR2-BP ag	MEKK2 WT-MEK5	CRFBP-R2 block	ABCB6 blocker 1
O=C(CC12CC3CC(CC(C3)C1)C2)Nc1c(F)cccc1F	.	.	.	.	.	.	/
CCCCc1ccc(S(=O)(=O)NC(=O)C2(C)CCN2C(=O)Cc2ccccc2)cc1 (stereo not given)	.	/	/	/	/	/	.
N#C/C(=C/c1ccccc1[N+](=O)[O-])C(=O)NCc1ccco1	.	.	.	.	.	.	/
CC(C)(C)c1ccc(S(=O)(=O)NC(=O)C2(C)CCN2C(=O)Cc2ccc(-c3ccccc3)cc2)cc1 (stereo not given)	.	/	/	/	/	/	.
Cc1nn(Cc2noc(C(=O)NCc3ccc4c(c3)OCO4)n2)c(C)c1Br	.	.	.	.	.	.	/
Cc1ccccc1/C=C/C(=O)N1CCOCC1	.	.	.	.	.	.	/
CC1(C(=O)NS(=O)(=O)c2ccc(C#N)cc2)CCN1C(=O)Cc1ccc(-c2ccccc2)cc1 (stereo not given)	.	/	/	/	/	/	.
COCCOC(=O)c1[nH]c2c(c1C)C(=O)CC(c1cc(OC)c(OC)c(OC)c1)C2 (stereo not given)	71	.	.	.	.	.	.
COC(=O)c1c(NC(=O)c2cccnc2)sc(C)c1C	.	.	.	.	.	.	/
COc1cccc(NC(=O)c2ccnc(N3CCC(C(=O)NCc4cc(OC)ccc4OC)CC3)c2)c1	.	.	.	.	.	.	/
CCOC(=O)C1(Cc2cccc(OC)c2)CCCN(C(=O)CNC(C)=O)C1 (stereo not given)	.	.	.	.	.	.	/
Cc1ccc(C(=O)OCC(=O)c2c[nH]c3ccccc23)cc1S(=O)(=O)N1CCCCC1	70.0	.	.	.	.	.	.
Cc1c(C(=O)Nc2ccccc2F)sc2nc3n(c(=O)c12)CCC3	.	.	.	.	.	.	.
Cc1ccc(CN(C(=O)c2csnn2)C(C(=O)NC2CCCC2)c2ccco2)cc1 (stereo not given)	73.0	.	.	.	.	.	.
Brc1cnc2nc(SC/C=C/c3ccccc3)[nH]c2c1	.	.	.	.	.	.	/
Cc1ccc2nc(CSc3nnc(Cc4cccs4)n3C3CCCCC3)cc(=O)n2c1	66.0	.	.	.	.	.	.
COC(=O)C1CC(=O)c2ccsc2C1 (stereo not given)	.	.	.	.	.	.	/
O=C(NC1CCCCC1)N1CCC(c2nc(-c3ccc(S(=O)(=O)N4CCCC4)cc3)no2)CC1	70	.	.	.	.	.	.
Cc1noc(C)c1S(=O)(=O)N1CCC(C(=O)O)CC1	.	/	/	.	/	.	.
CC1(C)CC(=O)C(C2C3=C(CC(C)(C)CC3=O)Oc3ccc4ccccc4c32)C(=O)C1 (stereo not given)	74	.	.	.	.	81	.
COc1ccc(CC(N)c2csc(NC(=O)c3ccccc3)n2)cc1 (stereo not given)	71.0	/	/	/	/	/	.
CCC1(C)Cc2c(sc(NC(=S)NC(=O)c3ccccc3)c2C#N)CO1 (stereo not given)	.	.	.	.	.	.	/
O=C(O)c1cc(-c2ccc(Cl)c(Cl)c2)n(-c2ccccc2)n1	.	.	.	.	.	.	/
Cc1noc(C)c1CSc1ccc(Br)cc1	71.0	.	.	.	.	.	.
COc1ccc(N2CCN(c3ccc(N)cc3C#N)CC2)cc1	.	.	.	.	.	.	/
SMILES	ABCB6 inh MLPCN	MEKK3 PB1 HTS	MEKK2 mut-MEK5	CRFR2-BP ag	MEKK2 WT-MEK5	CRFBP-R2 block	ABCB6 blocker 1
O=C(CS(=O)(=O)c1ccccc1Cl)N1CCOCC1	.	.	.	.	.	.	/
CC(C)(CSc1ccccn1)NS(=O)(=O)c1ccccc1	.	.	.	.	.	.	/
CCCC(=O)Nc1ccc2c(c1)Cc1ccccc1-2	73	.	.	.	.	.	.
COc1cccc(NC(=O)COC(=O)CCCC2=NS(=O)(=O)c3ccccc3N2)c1	14	.	.	.	.	.	.
Cc1ccc(S(=O)(=O)n2nc(OC(=O)c3ccccc3C)cc2N)cc1	.	.	.	.	.	.	/
COc1ccc2c(c1)c(C(=O)N/N=C/c1ccc(Cl)cc1)c(C)n2C	.	.	.	.	.	.	/
COc1ccc(OC)c(NC(=O)C2CC(=O)N(CCc3ccc(F)cc3)C2)c1 (stereo not given)	48	/	/	.	/	.	.
CCCCn1c(N)c(N(CC)C(=O)c2cccc(S(=O)(=O)N3CCN(C)CC3)c2)c(=O)[nH]c1=O	.	/	/	.	/	.	/
C[n+]1cn(CC(O)COCc2ccccc2)c2ccccc21 (stereo not given)	.	/	/	.	/	.	/
COc1ccc(NC(=O)COC(=O)CCCC2=NS(=O)(=O)c3ccccc3N2)cc1	.	.	.	.	.	.	.
CN(CC(=O)Nc1ccc(F)cc1)C(=O)COC(=O)COc1ccc(C#N)cc1	68	/	/	.	/	.	.
CCN(CC)CCNC(Cc1ccccc1)c1cccc(OC)c1 (stereo not given)	.	/	/	.	/	.	/
CCOC(=O)c1ccc(NC(=O)C2(c3ccc(Cl)cc3)CCCC2)cc1	/	.	.	.	.	.	/
CCN(c1cccc(C)c1)S(=O)(=O)c1ccc2c(c1)CCCN2C(C)=O	.	.	.	.	.	.	/
COCCOc1cc(NC(=O)c2sccc2Oc2ccc([N+](=O)[O-])cc2F)c(Cl)cc1Cl	.	.	.	.	.	.	/
COc1cccc(-n2c(SCC(=O)Nc3cc(C)on3)nc3ccccc3c2=O)c1	.	.	.	.	.	.	/
Cc1cccc(NC(=O)CN2CCN(C(=O)c3c(C)nn(Cc4ccccc4)c3C)CC2)c1C	56.0	/	/	.	/	.	.
Cc1ccc2[nH]c(=O)c(CN(Cc3cccs3)Cc3nnnn3Cc3ccccc3)cc2c1	40.0	.	.	.	.	.	.
O=C(O)COCC(=O)N1CCCN(c2nccc(C(F)(F)F)n2)CC1	50	.	.	.	.	.	.
Cc1ccc(NC2=CC(=O)C(=O)c3ccccc32)cc1	.	.	.	.	.	.	/
Cc1c(C(=O)Nc2cccnc2Cl)oc2ccccc12	.	.	.	.	.	.	/
Cc1cc(C)cc(N(C(=O)c2csnn2)C(C(=O)NC2CCCC2)c2cccnc2)c1 (stereo not given)	74.0	.	.	.	.	.	.

Screens: PubChem, several laboratories
